Test results from the supplement of paper PMC11732987, “Enantioselective OTUD7B fragment discovery through chemoproteomics screening and high-throughput optimisation” (Communications Chemistry, 2025).

Key:
Assay in all cases: log2 ratio of Biotin-Ahx-Ub-VS probe labelling (fragment/DMSO); higher = less target engagement (more negative = stronger competition), active = hit call of the paper (q ≤ 0.05, log2 ratio ≤ -1)
Settings in all cases: compound concentration: 200 uM; treatment time: 3 h
USP19 = molecular target: T1, USP19 (UniProt O94966)
T1 sequence (whole entry): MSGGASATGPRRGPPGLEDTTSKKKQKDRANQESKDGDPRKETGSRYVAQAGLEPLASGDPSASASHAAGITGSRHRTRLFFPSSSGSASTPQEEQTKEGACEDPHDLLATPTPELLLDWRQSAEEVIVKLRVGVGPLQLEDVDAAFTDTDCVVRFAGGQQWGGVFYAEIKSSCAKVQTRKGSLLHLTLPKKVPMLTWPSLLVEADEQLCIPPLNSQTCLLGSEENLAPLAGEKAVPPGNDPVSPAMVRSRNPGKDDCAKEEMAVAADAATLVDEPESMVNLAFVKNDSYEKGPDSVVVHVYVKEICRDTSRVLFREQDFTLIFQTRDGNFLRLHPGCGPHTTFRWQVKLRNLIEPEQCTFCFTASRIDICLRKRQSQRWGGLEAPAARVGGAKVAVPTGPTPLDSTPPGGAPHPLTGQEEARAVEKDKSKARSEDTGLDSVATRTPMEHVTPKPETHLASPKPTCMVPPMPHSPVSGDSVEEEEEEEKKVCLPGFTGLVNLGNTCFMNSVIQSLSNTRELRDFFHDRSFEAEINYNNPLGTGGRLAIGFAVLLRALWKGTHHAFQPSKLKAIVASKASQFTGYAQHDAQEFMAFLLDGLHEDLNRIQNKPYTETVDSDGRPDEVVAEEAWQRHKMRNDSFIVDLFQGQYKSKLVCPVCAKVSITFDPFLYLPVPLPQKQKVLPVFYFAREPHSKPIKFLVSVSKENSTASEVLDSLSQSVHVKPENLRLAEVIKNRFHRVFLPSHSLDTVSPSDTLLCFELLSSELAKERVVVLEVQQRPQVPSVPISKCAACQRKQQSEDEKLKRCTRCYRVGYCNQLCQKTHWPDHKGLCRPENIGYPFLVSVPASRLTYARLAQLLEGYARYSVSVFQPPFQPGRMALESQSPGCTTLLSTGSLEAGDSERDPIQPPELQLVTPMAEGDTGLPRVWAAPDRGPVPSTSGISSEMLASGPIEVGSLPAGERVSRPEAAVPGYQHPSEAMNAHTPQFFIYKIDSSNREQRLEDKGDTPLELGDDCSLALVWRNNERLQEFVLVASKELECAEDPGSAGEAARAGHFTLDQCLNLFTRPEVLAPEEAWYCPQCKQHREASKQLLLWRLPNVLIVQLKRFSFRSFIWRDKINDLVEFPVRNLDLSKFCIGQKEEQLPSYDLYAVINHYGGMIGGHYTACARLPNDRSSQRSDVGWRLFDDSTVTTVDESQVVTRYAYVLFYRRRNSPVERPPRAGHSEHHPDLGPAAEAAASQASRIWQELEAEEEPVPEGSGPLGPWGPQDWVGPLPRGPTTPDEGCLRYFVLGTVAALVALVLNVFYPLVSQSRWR
How it was run: (§1)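 Triplicate samples of HEK293T lysate, 495 µg each, received fragment at 200 µM or vehicle for 3 h, followed by Biotin-Ahx-Ub-VS (0.5 µM final) for 1 h. After NeutrAvidin enrichment of labelled DUBs and LysC/trypsin digestion, peptides were run by diaPASEF LC-MS/MS. The values are average log2 fragment/vehicle ratios from global-median-normalised Spectronaut label-free quantities, tested by unpaired t-test on proteins having ≥2 unique peptides.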

USP22 = molecular target: T2, USP22 (UniProt Q9UPT9)
T2 sequence (whole entry): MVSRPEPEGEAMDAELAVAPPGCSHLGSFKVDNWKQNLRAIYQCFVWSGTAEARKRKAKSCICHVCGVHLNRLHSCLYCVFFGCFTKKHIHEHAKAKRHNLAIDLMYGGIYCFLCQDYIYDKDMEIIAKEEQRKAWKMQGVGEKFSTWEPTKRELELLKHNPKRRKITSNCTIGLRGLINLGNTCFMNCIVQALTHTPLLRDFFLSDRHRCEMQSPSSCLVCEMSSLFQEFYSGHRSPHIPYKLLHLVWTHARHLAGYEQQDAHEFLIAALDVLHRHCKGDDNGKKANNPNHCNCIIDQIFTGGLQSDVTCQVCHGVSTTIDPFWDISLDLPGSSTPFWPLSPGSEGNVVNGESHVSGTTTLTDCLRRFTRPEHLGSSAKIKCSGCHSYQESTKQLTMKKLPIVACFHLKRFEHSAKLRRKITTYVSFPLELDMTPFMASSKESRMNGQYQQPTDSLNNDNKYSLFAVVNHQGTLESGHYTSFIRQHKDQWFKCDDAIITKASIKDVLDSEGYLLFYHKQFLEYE
How it was run: as §1

USP24 = USP24 (UniProt Q9UPU5)
USP24, sequence (Q9UPU5 whole entry): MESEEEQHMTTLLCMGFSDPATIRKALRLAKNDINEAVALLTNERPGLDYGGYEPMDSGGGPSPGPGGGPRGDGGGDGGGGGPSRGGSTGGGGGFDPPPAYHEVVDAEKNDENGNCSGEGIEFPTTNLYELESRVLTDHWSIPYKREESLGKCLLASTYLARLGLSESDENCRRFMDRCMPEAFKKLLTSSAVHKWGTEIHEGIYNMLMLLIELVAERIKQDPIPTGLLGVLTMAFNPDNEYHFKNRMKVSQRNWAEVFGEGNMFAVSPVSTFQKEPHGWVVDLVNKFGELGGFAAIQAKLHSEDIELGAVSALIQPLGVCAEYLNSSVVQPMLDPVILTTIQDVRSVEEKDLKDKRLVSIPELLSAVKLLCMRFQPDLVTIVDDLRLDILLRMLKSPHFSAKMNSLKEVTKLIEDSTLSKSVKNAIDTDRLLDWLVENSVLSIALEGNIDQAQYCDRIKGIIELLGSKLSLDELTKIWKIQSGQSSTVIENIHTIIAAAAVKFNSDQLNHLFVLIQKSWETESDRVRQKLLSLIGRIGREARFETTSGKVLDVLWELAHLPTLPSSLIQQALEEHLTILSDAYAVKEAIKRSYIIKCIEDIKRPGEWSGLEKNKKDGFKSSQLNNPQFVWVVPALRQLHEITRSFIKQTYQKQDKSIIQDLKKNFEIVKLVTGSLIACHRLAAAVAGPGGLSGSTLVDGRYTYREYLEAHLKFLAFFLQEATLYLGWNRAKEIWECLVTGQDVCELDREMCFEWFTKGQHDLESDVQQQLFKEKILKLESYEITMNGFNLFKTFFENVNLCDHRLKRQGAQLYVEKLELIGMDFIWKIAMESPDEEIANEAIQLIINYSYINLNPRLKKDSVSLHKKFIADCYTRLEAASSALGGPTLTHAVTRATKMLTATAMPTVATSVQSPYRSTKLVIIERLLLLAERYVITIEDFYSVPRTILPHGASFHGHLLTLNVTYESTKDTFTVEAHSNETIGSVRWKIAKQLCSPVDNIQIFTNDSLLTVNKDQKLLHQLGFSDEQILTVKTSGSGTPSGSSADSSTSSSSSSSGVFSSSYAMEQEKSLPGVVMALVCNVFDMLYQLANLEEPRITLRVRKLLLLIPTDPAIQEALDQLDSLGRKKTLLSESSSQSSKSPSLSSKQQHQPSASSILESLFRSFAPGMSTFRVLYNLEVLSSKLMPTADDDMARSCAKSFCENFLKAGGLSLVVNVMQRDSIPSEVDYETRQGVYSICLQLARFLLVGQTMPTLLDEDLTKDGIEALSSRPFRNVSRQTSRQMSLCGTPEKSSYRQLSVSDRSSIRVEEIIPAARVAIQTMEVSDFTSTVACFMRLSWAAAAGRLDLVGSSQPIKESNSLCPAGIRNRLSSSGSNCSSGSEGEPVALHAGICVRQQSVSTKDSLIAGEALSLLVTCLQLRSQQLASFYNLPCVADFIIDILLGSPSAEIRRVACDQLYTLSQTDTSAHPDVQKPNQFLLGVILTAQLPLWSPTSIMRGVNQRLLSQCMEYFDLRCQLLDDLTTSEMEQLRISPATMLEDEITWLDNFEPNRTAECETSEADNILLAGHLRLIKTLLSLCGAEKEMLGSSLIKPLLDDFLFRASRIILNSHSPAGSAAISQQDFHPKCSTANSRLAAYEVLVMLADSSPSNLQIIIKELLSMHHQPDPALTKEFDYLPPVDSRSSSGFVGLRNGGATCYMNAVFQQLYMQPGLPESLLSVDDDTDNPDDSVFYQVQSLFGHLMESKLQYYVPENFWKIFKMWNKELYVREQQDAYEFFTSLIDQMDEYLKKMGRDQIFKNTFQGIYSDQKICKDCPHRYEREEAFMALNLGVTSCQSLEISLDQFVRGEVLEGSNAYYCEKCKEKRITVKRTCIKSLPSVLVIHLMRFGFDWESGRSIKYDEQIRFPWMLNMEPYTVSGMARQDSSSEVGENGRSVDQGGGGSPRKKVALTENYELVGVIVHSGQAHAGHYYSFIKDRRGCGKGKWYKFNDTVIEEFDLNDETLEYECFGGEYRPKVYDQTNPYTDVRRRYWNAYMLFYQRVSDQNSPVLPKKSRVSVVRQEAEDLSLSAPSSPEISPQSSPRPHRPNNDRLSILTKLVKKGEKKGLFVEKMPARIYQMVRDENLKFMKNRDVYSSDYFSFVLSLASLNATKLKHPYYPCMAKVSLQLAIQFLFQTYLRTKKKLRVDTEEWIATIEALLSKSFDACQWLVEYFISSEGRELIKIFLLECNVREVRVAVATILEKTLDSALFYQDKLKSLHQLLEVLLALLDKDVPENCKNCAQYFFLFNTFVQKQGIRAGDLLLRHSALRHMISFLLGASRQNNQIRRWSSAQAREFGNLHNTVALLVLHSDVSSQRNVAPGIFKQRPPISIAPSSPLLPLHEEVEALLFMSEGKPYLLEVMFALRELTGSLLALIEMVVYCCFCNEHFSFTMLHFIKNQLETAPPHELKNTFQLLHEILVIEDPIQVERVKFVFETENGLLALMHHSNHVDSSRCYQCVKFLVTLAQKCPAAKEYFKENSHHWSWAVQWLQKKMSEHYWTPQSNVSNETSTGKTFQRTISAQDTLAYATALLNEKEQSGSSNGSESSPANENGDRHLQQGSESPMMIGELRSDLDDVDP
How it was run: as §1

USP25 = molecular target: T3, USP25 (UniProt Q9UHP3)
T3 sequence (whole entry): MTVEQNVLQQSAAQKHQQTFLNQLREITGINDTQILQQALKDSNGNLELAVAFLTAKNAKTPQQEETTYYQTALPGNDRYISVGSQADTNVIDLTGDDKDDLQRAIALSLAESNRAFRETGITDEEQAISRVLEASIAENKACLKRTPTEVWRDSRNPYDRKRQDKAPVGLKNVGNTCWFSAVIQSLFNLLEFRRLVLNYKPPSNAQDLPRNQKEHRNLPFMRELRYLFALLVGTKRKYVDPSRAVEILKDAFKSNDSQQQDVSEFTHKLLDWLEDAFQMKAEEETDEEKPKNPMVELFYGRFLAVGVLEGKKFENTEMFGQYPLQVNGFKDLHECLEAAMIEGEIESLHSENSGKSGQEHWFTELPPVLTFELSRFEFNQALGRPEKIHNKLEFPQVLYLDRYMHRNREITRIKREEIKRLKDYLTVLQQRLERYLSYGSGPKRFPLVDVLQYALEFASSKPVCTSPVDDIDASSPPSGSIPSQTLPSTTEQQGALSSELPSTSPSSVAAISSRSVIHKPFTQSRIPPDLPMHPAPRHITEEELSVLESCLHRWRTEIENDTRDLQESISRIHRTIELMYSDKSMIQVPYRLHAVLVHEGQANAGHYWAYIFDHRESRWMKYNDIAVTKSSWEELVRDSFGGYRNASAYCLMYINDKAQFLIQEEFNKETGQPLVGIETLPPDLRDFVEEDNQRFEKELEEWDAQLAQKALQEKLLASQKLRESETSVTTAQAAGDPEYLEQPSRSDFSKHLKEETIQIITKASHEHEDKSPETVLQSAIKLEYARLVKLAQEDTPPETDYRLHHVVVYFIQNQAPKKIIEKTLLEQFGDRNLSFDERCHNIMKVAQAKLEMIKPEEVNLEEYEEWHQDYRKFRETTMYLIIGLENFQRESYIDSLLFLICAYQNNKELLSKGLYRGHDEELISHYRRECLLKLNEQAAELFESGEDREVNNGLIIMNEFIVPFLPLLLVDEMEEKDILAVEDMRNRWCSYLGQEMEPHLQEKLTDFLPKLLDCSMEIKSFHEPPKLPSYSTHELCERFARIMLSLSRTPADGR
How it was run: as §1

USP28 = molecular target: T4, USP28 (UniProt Q96RU2)
T4 sequence (whole entry): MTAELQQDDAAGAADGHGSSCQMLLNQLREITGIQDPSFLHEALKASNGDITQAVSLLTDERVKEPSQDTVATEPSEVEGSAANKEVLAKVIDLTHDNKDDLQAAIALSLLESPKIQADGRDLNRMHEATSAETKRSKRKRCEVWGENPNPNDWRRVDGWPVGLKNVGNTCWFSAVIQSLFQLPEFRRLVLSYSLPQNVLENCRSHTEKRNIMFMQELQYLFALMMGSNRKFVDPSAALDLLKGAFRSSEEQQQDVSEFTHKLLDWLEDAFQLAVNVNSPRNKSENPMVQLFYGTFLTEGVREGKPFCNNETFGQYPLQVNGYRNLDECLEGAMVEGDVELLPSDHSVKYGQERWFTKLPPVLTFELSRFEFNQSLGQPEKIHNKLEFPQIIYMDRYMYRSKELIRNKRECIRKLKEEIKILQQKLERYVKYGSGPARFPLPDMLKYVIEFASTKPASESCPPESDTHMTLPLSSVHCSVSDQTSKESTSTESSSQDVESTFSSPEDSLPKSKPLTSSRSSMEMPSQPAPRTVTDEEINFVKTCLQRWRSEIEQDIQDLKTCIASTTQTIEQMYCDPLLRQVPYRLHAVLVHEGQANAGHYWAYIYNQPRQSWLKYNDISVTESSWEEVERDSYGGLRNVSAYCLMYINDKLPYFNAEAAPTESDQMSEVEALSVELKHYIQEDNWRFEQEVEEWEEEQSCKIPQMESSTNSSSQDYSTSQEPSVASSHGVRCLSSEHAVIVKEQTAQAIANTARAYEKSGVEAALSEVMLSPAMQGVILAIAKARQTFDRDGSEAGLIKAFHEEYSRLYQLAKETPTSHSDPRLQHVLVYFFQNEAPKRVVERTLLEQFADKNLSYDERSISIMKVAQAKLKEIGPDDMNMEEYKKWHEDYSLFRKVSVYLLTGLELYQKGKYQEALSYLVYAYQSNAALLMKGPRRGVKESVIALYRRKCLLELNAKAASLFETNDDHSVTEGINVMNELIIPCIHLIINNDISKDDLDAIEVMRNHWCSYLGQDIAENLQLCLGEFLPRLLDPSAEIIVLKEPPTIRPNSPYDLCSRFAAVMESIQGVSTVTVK
How it was run: as §1

Measured: log2 ratio of Biotin-Ahx-Ub-VS probe labelling

O=C(CCl)N1CCOC2(CCC2)CC1
inactive: USP19 -0.704 | USP22 -0.382 | USP24 -0.23 | USP25 -0.448 | USP28 -0.346
